Data: PubChem BioAssay (NCATS)
Inconclusive results are not listed. The source made the active and inactive calls. Unless noted, the call rests on the fitted dose curve; in most records, active means well fitted curve in the direction sought with a large enough effect; inconclusive means small, poorly fitted or top-dose-only effect, or another doubt; inactive means no such curve, though single readings can be large; an effect the other way counts as inactive or inconclusive.

What was measured:
[1] = molecular target: Calcium and integrin-binding protein 1 (Homo sapiens) (UniProt Q99828); assay: Primary qHTS for Identification of Calcium Integrin Binding Protein 1 (CIB1) Competitor (AID 1508620); further: potency means the concentration at half of the fitted maximal effect
Calcium and integrin-binding protein 1 (Homo sapiens), sequence (Q99828 whole entry, looked up): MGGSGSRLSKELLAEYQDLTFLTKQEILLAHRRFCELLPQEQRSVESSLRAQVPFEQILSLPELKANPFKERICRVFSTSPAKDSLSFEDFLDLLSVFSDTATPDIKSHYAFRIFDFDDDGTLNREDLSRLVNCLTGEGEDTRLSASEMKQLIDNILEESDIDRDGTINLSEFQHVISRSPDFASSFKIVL
In short: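 CIB1-GST (1 uM final) and compound incubated 15 min at room temperature before adding FITC-alphaIIb peptide tracer (100 nM final). Competition for binding read by fluorescence polarization (ex 480, em 540) after another 15 min at room temperature.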

[2] = molecular target: Cytochrome P450 2D6 (Homo sapiens) (UniProt P10635); assay: Cytochrome P450 family 2 subfamily D member 6 (CYP2D6) small molecule antagonists: luciferase biochemical (cell-free) qHTS assay (AID 1645840; active means well fitted curve in the direction sought with a large enough effect in the repeat runs; an effect the other way counts as inactive or inconclusive; further: nearly all actives have a fitted effect of over 55% in size; further: potency means the concentration at half of the fitted maximal effect)
Cytochrome P450 2D6 (Homo sapiens), sequence (P10635 whole entry, looked up): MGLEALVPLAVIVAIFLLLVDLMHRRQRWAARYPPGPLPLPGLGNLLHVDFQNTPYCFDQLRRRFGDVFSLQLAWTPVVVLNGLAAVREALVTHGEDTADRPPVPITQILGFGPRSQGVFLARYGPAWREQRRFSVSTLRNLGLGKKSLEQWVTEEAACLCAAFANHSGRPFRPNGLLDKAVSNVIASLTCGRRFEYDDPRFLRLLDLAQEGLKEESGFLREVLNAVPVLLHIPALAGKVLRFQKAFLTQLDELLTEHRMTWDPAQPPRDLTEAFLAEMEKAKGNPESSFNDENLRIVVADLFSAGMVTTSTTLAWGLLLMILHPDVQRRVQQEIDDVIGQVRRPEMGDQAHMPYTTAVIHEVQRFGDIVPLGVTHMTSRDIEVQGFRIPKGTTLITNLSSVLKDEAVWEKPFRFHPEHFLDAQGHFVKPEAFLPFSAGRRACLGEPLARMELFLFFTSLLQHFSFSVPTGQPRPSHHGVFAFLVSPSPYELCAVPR
In short: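 P450-Glo CYP2D6 system: proluciferin substrate converted by enzyme to luciferin, read by luminescence proportional to activity. Enzyme-substrate mix with compound 10 min at room temperature, then NADPH regeneration 1 h before detection reagent.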

[3] = molecular target: Cytochrome P450 2C9 (Homo sapiens) (UniProt P11712); assay: Cytochrome P450 family 2 subfamily C member 9 (CYP2C9) small molecule antagonists: luciferase biochemical (cell-free) qHTS assay (AID 1645842; active means well fitted curve in the direction sought with a large enough effect in the repeat runs; an effect the other way counts as inactive or inconclusive; further: nearly all actives have a fitted effect of over 55% in size; further: potency means the concentration at half of the fitted maximal effect)
Cytochrome P450 2C9 (Homo sapiens), sequence (P11712 whole entry, looked up): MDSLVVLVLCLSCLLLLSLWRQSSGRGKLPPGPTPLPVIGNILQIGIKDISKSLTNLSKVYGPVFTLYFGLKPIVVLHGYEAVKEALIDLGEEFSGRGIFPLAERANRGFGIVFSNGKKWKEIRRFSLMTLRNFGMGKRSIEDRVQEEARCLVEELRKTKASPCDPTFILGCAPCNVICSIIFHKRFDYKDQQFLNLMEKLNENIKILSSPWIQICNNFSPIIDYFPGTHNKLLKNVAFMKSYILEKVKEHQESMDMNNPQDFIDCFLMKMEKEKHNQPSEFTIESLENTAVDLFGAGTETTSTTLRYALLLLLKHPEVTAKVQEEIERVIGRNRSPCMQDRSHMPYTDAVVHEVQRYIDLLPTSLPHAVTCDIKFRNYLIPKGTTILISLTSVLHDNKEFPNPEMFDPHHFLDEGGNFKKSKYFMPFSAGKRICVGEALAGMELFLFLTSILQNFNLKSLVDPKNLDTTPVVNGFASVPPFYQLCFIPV
In short: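 P450-Glo CYP2C9 system: proluciferin substrate with enzyme in mix containing 0.4% BSA, 10 min at room temperature, then NADPH regeneration solution added and incubated 1 h at 37C. Detection reagent stopped reaction; luminescence read after 20 min as RLU.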

[4] = Primary qHTS for inhibitors of nuclear receptor binding SET domain protein 2 (NSD2) in an isogenic RCH-ACV NSD2 p.E1099K mutant (9B) (AID 1645876); further: nearly all actives have a fitted effect of over 70% in size; further: potency means the concentration at half of the fitted maximal effect
[5] = Primary qHTS for inhibitors of nuclear receptor binding SET domain protein 2 (NSD2) in an RCH-ACV wild type WT cells (2C) (AID 1645877); further: nearly all actives have a fitted effect of over 70% in size; further: potency means the concentration at half of the fitted maximal effect
[6] = molecular target: N-terminal Xaa-Pro-Lys N-methyltransferase 1 (Homo sapiens) (UniProt Q9BV86); assay: Confirmatory qHTS for Inhibitors of N-terminal methyltransferase 1 (NTMT1): MTaseGlo Assay (AID 1645874);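 further: luminescence from SAH made as NTMT1 methylates SPKRIA peptide using SAM; series mostly up to about 100 µM; nearly all actives have a fitted effect of over 65% in size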
N-terminal Xaa-Pro-Lys N-methyltransferase 1 (Homo sapiens), sequence (Q9BV86 whole entry, looked up): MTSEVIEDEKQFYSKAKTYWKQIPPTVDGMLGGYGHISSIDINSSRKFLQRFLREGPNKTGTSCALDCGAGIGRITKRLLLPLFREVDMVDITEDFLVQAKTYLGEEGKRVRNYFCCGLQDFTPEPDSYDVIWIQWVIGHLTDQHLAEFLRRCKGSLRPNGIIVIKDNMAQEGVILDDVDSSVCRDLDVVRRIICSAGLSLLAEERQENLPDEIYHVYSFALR
In short: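 Room-temperature NTMT1 reaction, 30 min, with 100 uM SAM and 1 uM SPKRIA substrate; enzyme 125 nM. Read-out: MTase-Glo luminescence, normalized to no-enzyme and DMSO controls.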

Row | SMILES | Potency [1] | Potency [2] | Potency [3] | Potency [4] | Potency [5] | Potency [6]
1 | C[C@@H](N[C@H]1CCCC[C@@H]1NC(=O)c1ccc(Cl)cc1)c1cccc2ccccc12 | inactive | 0.756 µM (active) | 12 µM (active) | 14.5 µM (active) | 9.16 µM (active) | –
2 | Cc1nc(C#Cc2ccnc(Cl)c2)c(C)n1-c1ccc(OC(F)(F)F)cc1 | inactive | 10.7 µM (active) | 8.49 µM (active) | 18.3 µM (active) | 10.3 µM (active) | –
3 | CCCCNc1ncc(C(=O)NCc2ccc(-n3ccnc3)cc2)c(NC2CCC(O)CC2)n1 (centres undefined) | inactive | 0.674 µM (active) | 0.849 µM (active) | 5.78 µM (active) | 4.59 µM (active) | –
4 | CCCCC1CCN(CCCN2C(=O)CCc3ccccc32)CC1 | inactive | 0.756 µM (active) | inactive | 20.5 µM (active) | 11.5 µM (active) | –
5 | N#Cc1ccc(COC[C@H]2O[C@@H](n3c(NCc4ccc(Cl)c(Cl)c4)nc4c(N)ncnc43)[C@H](O)[C@@H]2O)cc1 | inactive | 10.7 µM (active) | 10.7 µM (active) | 14.8 µM (active) | 9.34 µM (active) | –
6 | Cc1cc(N2CCN(C(=O)Oc3ccc(-c4ccccc4)cn3)CC2)c2ccccc2n1 | inactive | 15.1 µM (active) | 26.8 µM (active) | 12.9 µM (active) | 12.9 µM (active) | –
7 | O=C(Nc1cccnc1)c1cc(-c2ccnc(F)c2)ccc1OCc1ccccc1 | inactive | inactive | 1.51 µM (active) | inactive | inactive | –
8 | CCCC(CCC)C(=O)Nc1ccn([C@@H]2O[C@H](CO)[C@@H](O)C2(F)F)c(=O)n1 | inactive | inactive | 8.49 µM (active) | 1.48 µM (active) | 0.934 µM (active) | –
9 | CCC(CC)C(c1ccc(Nc2nc3ccccc3s2)cc1)n1cncn1 (centres undefined) | inactive | 2.39 µM (active) | 0.952 µM (active) | 18.6 µM (active) | 18.6 µM (active) | –
10 | COC(=O)c1ccc2c(c1)[nH]c1ncnc(NCCCN3CCCCC3)c12 | inactive | inactive | inactive | 16.3 µM (active) | 16.3 µM (active) | –
11 | COc1cc(F)c(C(C)C)cc1-c1ccc(C(F)(F)F)cc1CN1C(=O)OC(c2cc(C(F)(F)F)cc(C(F)(F)F)c2)C1C (centres undefined) | inactive | inactive | inactive | inactive | inactive | –
12 | CN1CCN(C2=Nc3ccccc3Nc3ccc(OS(=O)(=O)C(F)(F)F)cc32)CC1 | inactive | 3.38 µM (active) | 10.7 µM (active) | – | 16.3 µM (active) | –
13 | O=S1(=O)CCN(Cc2cc(NCC3CCOCC3)c3[nH]c(-c4ccccc4)cc3c2)CC1 | inactive | 12 µM (active) | 3.38 µM (active) | – | 10.3 µM (active) | –
14 | O=C(NCCCc1ccccc1)C1CCC(CNS(=O)(=O)c2cccc3nsnc23)CC1 (centres undefined) | inactive | 10.7 µM (active) | 9.52 µM (active) | – | 11.5 µM (active) | –
15 | C[C@@H]1CCCN1CCc1cc2cc(-c3ccc(C#N)cc3)ccc2o1 | inactive | 13.5 µM (active) | inactive | – | 20.5 µM (active) | –
16 | CCn1c(-c2nonc2N)nc2c(C#CCO)ncc(OCCCN)c21 | inactive | inactive | inactive | – | 5.78 µM (active) | –
17 | O=c1nc(-c2ccccn2)sc2ccccc12 | 28.2 µM (active) | inactive | – | 4.59 µM (active) | 1.63 µM (active) | inactive
18 | CC(C)c1ccc(NC(=O)c2cccs2)c(-c2nc3ccccc3[nH]c2=O)c1 | inactive | 13.5 µM (active) | 10.7 µM (active) | – | 16.3 µM (active) | –
19 | Nc1nc2c(c(N3CC[C@@H](N)C3)n1)CCCc1ccccc1-2 | inactive | 3.38 µM (active) | inactive | 20.5 µM (active) | 18.3 µM (active) | –
